# Dicer inh = blocks human Dicer maturation of pre-miR-21; 6% of 47,000 active; cat-ELCCA pre-miR-21 Dicer processing, chemiluminescence; hits give high values; Q9UPY3; AID 1347074; z-score at 25 µM; in the data active means z-score above about 3, passing the limit was not always enough;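 further: plate controls were vehicle for no effect and no enzyme for full effect; higher signal means more uncleaved substrate so more Dicer inhibition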
# Numbers without * were called inactive. The full list was thinned out, with hits kept by preference.
SMILES,Dicer inh
CCc1ccc(C(=O)CSc2nc3nc(C)cc(C)c3c(=O)[nH]2)cc1,0.63
O=c1c2cc(-c3ccccc3)sc2ncn1Cc1ccc(F)cc1,0.66
O=C(Nc1nc2c(s1)CCc1ccccc1-2)c1cccc(F)c1,-0.17
c1ccc(CSc2nnnn2-c2ccccc2)cc1,-1.29
O=C(Nc1ccc2c(c1)OCCO2)c1cccc(C(=O)Nc2ccc3c(c2)OCCO3)n1,-0.09
O=C(Nc1ccc(C(F)(F)F)cc1)O/N=C/c1c(Cl)cccc1Cl,-0.87
COc1ccc(C2NC(=O)c3c(sc4c3CCCC4)N2)cc1 (stereo unspecified),-1.21
Cc1cc2n(n1)C(c1ccc(Cl)cc1)Nc1c(C)cccc1-2 (stereo unspecified),3.76*
N#Cc1cnc(Sc2nnc(-c3ccncc3)o2)nc1N,-1.67
COC(=O)C1=C(C)NC2=C(C(=O)CCC2)C1c1ccc(Br)cc1 (stereo unspecified),-0.9
COc1ccc(C2N3CC4(C)CN2CC(C)(C3)C4)cc1OC (stereo unspecified),1.8
CCCCn1c(SCC(=O)OC)nc2sc3c(c2c1=O)CCC3,4.28*
CCOC(=O)NNc1ncc(C(F)(F)F)cc1Cl,1.42
N#Cc1nc(COc2cccc(Cl)c2)oc1NCc1ccco1,1.23
O=S(=O)(c1ccccc1)N1CCN(Cc2ccc3c(c2)OCO3)CC1,8.02
CCOC(=O)c1cc(-c2ccc(Cl)cc2)n(-c2ccccc2)c1C,1.89
CC(C)(CC(=O)O)CC(=O)NCc1csc2ccccc12,4.45*
Cc1ccc(-c2n[nH]c(S(C)(=O)=O)c2C#N)cc1,-2.11
CC1=C(C(=O)OC2CCCC2)C(c2cccnc2)C2=C(CC(C)(C)CC2=O)N1 (stereo unspecified),0.63
CC(C)OC(=O)c1cccc(C(=O)Oc2ccc(Br)cc2)n1,4.42*
Clc1ccc(OCc2nc3c4c5c(sc4ncn3n2)CCCC5)cc1,1.23
Cc1cc(C(=O)Nc2ccc(F)cc2)c(C)o1,-1.68
CCOC(=O)C1=C(C)N(C)C(=O)N(C)C1c1ccccc1 (stereo unspecified),0.62
CCOCCOC(=O)C1=C(C)NC2=C(C(=O)CCC2)C1c1coc2ccccc2c1=O (stereo unspecified),-0.71
Nc1nc(/C=C/c2ccccc2O)nc(-c2ccccc2O)n1,8.02
SMILES,Dicer inh
COc1ccc(COC(=O)C2=C(C)NC3=C(C(=O)CC(C)(C)C3)C2c2ccc(OC)cc2)cc1 (stereo unspecified),3.48*
COc1ccc(-n2c(/C=C/N(C)C)c([N+](=O)[O-])c3ccc(O)c(CN(C)C)c32)cc1,3.52*
O=C1CSC(=Nc2cc(Cl)c(Cl)cc2Cl)N1CCc1ccccc1,3.32*
Cc1c(O)c(-c2ccccc2)c(=O)n(-c2ccccn2)c1-c1ccccc1,-0.34
Cc1onc(-c2c(Cl)cccc2Cl)c1NC(=O)SCc1c(Cl)cccc1Cl,-0.69
N#Cc1c(C(F)(F)F)c([N+](=O)[O-])c(-c2cccc([N+](=O)[O-])c2)[nH]c1=O,-0.23
FC(F)(F)c1nc2ccc(Cl)cc2[nH]1,1.16
CCCCCCNc1nc(C)nc2c1sc1nc3c(cc12)COC(C)(C)C3,0.21
CCOc1cc(C2Nc3ccc4ccccc4c3C3=C2C(=O)CC(C)(C)C3)ccc1O (stereo unspecified),0.64
CC1=C(C(=O)OC2CCCCC2)C(c2ccccc2Br)C2=C(CCCC2=O)N1 (stereo unspecified),-0.3
COc1ccc(Nc2n[nH]c(N)n2)cc1,5.57*
CC1=C(C(=O)OCc2ccccc2)C(c2ccc(OCc3ccccc3)cc2)n2ncnc2N1 (stereo unspecified),3.1*
CCOC(=O)CC(=O)CSc1nnc(NC(=O)c2c(F)cccc2F)s1,-1.12
Clc1nc(NCCN2CCOCC2)nc(N2CCC(Cc3ccccc3)CC2)n1,0.1
CCN1C(=O)C2(/C(=C(/O)c3ccc4c(c3)CC(C)O4)C(=O)C(=O)N2CCCN(C)C)c2ccccc21 (stereo unspecified),4.29*
CC(C)CC(NC(=O)Cc1ccsc1)C(=O)NNS(=O)(=O)c1ccc(Cl)cc1 (stereo unspecified),12.5*
COc1ccc(-c2nc3c([nH]2)c(=O)n(C)c(=O)n3C)c(OC)c1,-0.42
CCOC(=O)c1cnc(-c2cccs2)nc1Nc1ccccc1,1.81
CC(C)OC(=O)Nc1ccc(Cl)c(Cl)c1,-0.65
CCNc1[nH]c(=S)nc2c1cnn2-c1ccccc1,-0.66
Cc1cc(Sc2nnc(N)s2)c2ccccc2n1,-0.49
CCN(CC)CCn1c(-c2ccc(OC)cc2)nc(=S)c2c1CC(C)(C)OC2,0.56
CCCn1c(C)cc(C)c(C#N)c1=O,0.64
CC1(C)CC(=O)C2=C(C1)Nc1ncnn1C2c1ccc(O)cc1 (stereo unspecified),0.37
CC(C)(C)n1nc(-c2ccc(Cl)cc2)c(C#N)c1N,0.84
CCN(CCC#N)c1ccc(N=Nc2c(O)ccc3ccccc23)cc1,6.13*
COc1ccc(C2=NN3C(C2)c2ccccc2OC3c2cccs2)cc1 (stereo unspecified),1.52
COc1ccc2c(c1)C(=O)/C(=C/c1ccc(Cl)cc1)CC2,1.69
CCOC(=O)c1c(NC(=O)c2ccco2)sc2c1CCCCC2,5.7*
